Data from the supplement of paper PMC3334620.
The full ranking holds about 33,000 sequences; the median of “E-score (-0.5 to 0.5)” is about -0.016, and the highest 2% start at about 0.32. The sample as a whole holds a higher share of the highest values than the screen did.

target: T1, Stp1 (UniProt B3LFK1); test: PBM E-score (8-mer binding enrichment) (E-score (-0.5 to 0.5)); higher = stronger / more preferred TF binding; conditions: protein concentration: 200 nM; construct: GST-full length
T1 sequence: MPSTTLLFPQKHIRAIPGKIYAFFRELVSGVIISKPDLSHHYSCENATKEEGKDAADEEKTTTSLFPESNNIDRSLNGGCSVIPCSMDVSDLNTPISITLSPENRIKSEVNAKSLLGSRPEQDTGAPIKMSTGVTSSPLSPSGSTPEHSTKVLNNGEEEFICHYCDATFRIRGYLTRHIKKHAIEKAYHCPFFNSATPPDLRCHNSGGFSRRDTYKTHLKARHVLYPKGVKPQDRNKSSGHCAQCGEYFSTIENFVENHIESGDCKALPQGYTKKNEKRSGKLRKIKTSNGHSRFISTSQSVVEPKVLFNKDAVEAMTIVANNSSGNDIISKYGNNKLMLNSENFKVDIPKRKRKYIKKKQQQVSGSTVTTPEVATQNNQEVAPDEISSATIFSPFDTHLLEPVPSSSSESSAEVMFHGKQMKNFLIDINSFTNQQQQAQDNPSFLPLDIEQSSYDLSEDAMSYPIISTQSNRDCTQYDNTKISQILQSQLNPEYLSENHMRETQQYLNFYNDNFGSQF
Summary of the method: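 E-scores (a modified Wilcoxon-Mann-Whitney statistic) were assigned by the Universal PBM Analysis Suite to every ungapped eight-base word pooled with its reverse complement. The input came from universal all-10-mer Agilent arrays made double-stranded by primer extension and probed with GST-tagged yeast transcription factors at about 100-200 nM. Fluorescent anti-GST detected bound protein, and masliner normalised the scans.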

| Sequence | PBM E-score |
| --- | --- |
| GGCACGAC | 0.208 |
| CATGCCCA | -0.249 |
| CGAAGTGA | 0.00778 |
| ACGGATAC | 0.249 |
| ATGTTACA | 0.182 |
| AAGAGGCA | 0.363 |
| CATGTGGC | 0.32 |
| CCACGCCC | -0.188 |
| TCCGTTCA | 0.0192 |
| CCGGCCGC | -0.018 |
| AGGCGCAC | 0.179 |
| AGGCATGC | 0.144 |
| AAGCAGGC | -0.277 |
| ACCGCACA | -0.0115 |
| ACCTCACC | -0.128 |
| ACAGTGCC | 0.321 |
| CCCGTGCG | 0.332 |
| CACCCTAG | -0.172 |
| GAACTGAC | 0.0623 |
| AACACCCG | 0.151 |
| ACCCGTTC | 0.0622 |
| AGGCACGA | 0.267 |
| CGACTAGC | -0.13 |
| AGCACGGG | 0.14 |

| Sequence | PBM E-score |
| --- | --- |
| CTTGCGCA | 0.223 |
| AAAATGCC | 0.352 |
| ATATATAG | 0.318 |
| CCTGCACC | -0.271 |
| ACACGCCG | 0.351 |
| CGTATAAC | 0.217 |
| AAACCTCA | -0.0665 |
| CATAGGGC | 0.152 |
| CAGAGTCG | -0.204 |
| GTCGACAA | -0.192 |
| AGGCCTCC | -0.164 |
| AGGCATGA | -0.0157 |
| TCAATGAA | 0.0662 |
| AGTATATG | -0.0746 |
| GGTGCCGA | 0.288 |
| CAAGGCAA | 0.264 |
| AGCCGTTC | 0.424 |
| AACGCCGC | 0.47 |
| TACGGCAA | 0.449 |
| ACCATGCC | 0.199 |
| AACGCGCT | 0.0273 |
| ACCGTACC | -0.0289 |
| ATTAGATA | 0.11 |
